# PubChem BioAssay AID2289 (National Center for Advancing Translational Sciences (NCATS), 2010)
# The campaign covered roughly 340,000 compounds. About 3,300 (0.97%) were called active. Another 9% or so got no clear call; they are omitted. Calls come from the whole dose curve; as a rule, active = well fitted inhibition curve with a large enough effect; inconclusive = small, poorly fitted or top-dose-only effect, or effect the other way; inactive = flat fitted curve, though single readings scatter. Some of the results follow.
# Assay: qHTS Assay for Modulators of miRNAs and/or Inhibitors of miR-21; note: nearly all actives have a fitted effect of over 55% in size
# Settings: HeLa miR-21-FLuc reporter, luciferase luminescence, 48 h; actives lower the signal
# How it was run: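 Compounds were titrated across several concentrations (up to approximately 40 uM) and incubated 48 hours with HeLa miR-21-FLuc reporter cells (miR-21 target sequence downstream of FLuc, endogenous miR-21). Readout was firefly luciferase luminescence after lytic detection reagent.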
# Potency is the fitted concentration of half-maximal effect.
row,SMILES,Potency
1,CC(=O)c1ccc(NC(=O)/C(Cl)=C/c2ccccc2)cc1,5.21 µM (active)
2,COC(=O)c1ccc(N=NNc2ccc(C(=O)OC)cc2)cc1,0.208 µM (active)
3,Cc1ccc2c(CN(C)Cc3cccc(F)c3)cc(=O)oc2c1,13.1 µM (active)
4,COc1ccc2c(c1)CCC/C2=N\NC(=O)c1ccoc1C,2.93 µM (active)
5,CC(CNC(=O)c1ccc2c(c1)nc1n2CCOC1)c1ccccc1 (stereo not drawn),13.1 µM (active)
6,C/C(CCc1ccc2c(c1)OCO2)=N\NC(=O)c1ccccc1,13.1 µM (active)
7,COc1ccc(C2=NN(C(C)=O)C(c3cccs3)C2)cc1OC (stereo not drawn),8.26 µM (active)
8,COc1ccccc1-c1cnn2c(N3CCOCC3)cc(C)nc12,14.7 µM (active)
9,NC(=O)c1ccccc1NC(=O)c1ccc(-c2ccc(Br)cc2)o1,1.17 µM (active)
10,CCCCOc1ccc(-c2csc(N)n2)cc1[N+](=O)[O-],1.47 µM (active)
11,O=C(Cn1cnc2ccccc2c1=O)c1ccc2ccccc2c1,7.36 µM (active)
12,O=C(c1ccc(F)cc1)c1ccc(N2CCCCC2)cc1,4.65 µM (active)
13,COc1ccc(C2=NN(C(C#N)c3ccc(OC)cc3)C(c3ccccc3)C2)cc1 (stereo not drawn),2.33 µM (active)
14,COc1cccc(NC(=O)C(=O)NCCc2ccc(F)cc2)c1,11.7 µM (active)
15,COC(=O)c1c(-c2cccs2)csc1NC(=O)COc1ccccc1,7.36 µM (active)
16,CCOc1cc(/C=C2\N=C3CCCCCN3C2=O)ccc1O,14.7 µM (active)
17,Brc1ccc(/C=N/Nc2nc3ccccc3o2)cc1,1.04 µM (active)
18,Nc1c(C(=O)C2CC2)sc2nc3c(cc12)CCC3,1.85 µM (active)
19,C=CCn1c(SCC(=O)Nc2ccc(-c3nc4ccc(C)cc4s3)cc2)nnc1-c1ccncc1,8.26 µM (active)
20,Cc1cc(C)n2ncc(C(=O)NCCc3ccccc3)c2n1,18.5 µM (active)
21,Cc1nn(-c2ccccc2)c(Cl)c1/C=N/NC(N)=O,16.5 µM (active)
22,Cc1ccc(Nc2c(-c3ccc(N4CCOCC4)cc3)nc3cnccn23)cc1,7.36 µM (active)

row,SMILES,Potency
1,O=C(CSc1ncnc2ccccc12)c1ccc2c(c1)OCCO2,2.07 µM (active)
2,CCC(=O)Nc1ccc2nc(C3CC3)n(Cc3ccc(C(C)(C)C)cc3)c(=O)c2c1,0.185 µM (active)
3,CC(C)CSc1nnc2c3ccccc3n(C)c2n1,1.31 µM (active)
4,CCOc1ccc(CNC(=O)c2ccc(NC(=O)c3nsc4ccccc34)cc2)cc1,1.85 µM (active)
5,O=C(CN1c2ccc(Br)cc2-c2ccccc2S1(=O)=O)N1CCCCC1,7.36 µM (active)
6,Cc1cc(Cl)c2oc(C(=O)N(C)C3CCOC3)c(C)c2c1 (stereo not drawn),14.7 µM (active)
7,C=CCNC(=S)NNC(=O)COc1ccc2cc(Br)ccc2c1,7.36 µM (active)
8,COc1cccc(-c2nc(=S)c3c(o2)CCCC3)c1,1.85 µM (active)
9,Cn1cc(Cl)c(C(=O)N/N=C/c2ccc3c4c(cccc24)CC3)n1,1.65 µM (active)
10,COc1ccc2c(CC(=O)N3CCc4ccccc43)coc2c1,2.93 µM (active)
11,CC(=O)c1sc(NC(=O)c2ccccc2F)nc1-c1ccccc1,3.29 µM (active)
12,C=CCNC(=O)/C=C/c1ccc(C(C)C)cc1,7.36 µM (active)
13,CCCCOc1ccc2c(c1)C(=O)c1cc(O)ccc1-2,5.85 µM (active)
14,O=C(CCC1CCCN(C(=O)Cc2cccc(F)c2)C1)N1CCN(c2ccccn2)CC1 (stereo not drawn),16.5 µM (active)
15,O=C1NC(c2ccc(Br)cc2)=N/C1=C/c1ccco1,0.927 µM (active)
16,COc1ccc(-c2nc(C#N)c(NCc3ccco3)o2)cc1,9.27 µM (active)
17,N#Cc1c(-n2ncnc2-c2ccc(F)cc2)sc2c1CCCCC2,3.69 µM (active)
18,COc1cccc2cc(-c3nnc(Nc4c(F)cccc4F)s3)c(=O)oc12,1.04 µM (active)
19,Cc1cc(N(CCO)CCO)ccc1N=Nc1cc(F)ccc1F,9.27 µM (active)
20,CCN(Cc1ccccc1)c1ccc(N=Nc2nn(C)c(C)c2[N+](=O)[O-])cc1,18.5 µM (active)
21,CN(C(=O)c1ccco1)c1nnc(C23CC4CC(CC(C4)C2)C3)s1,8.26 µM (active)
22,CCc1ccc(NC(=O)c2ccccc2Br)cc1,2.07 µM (active)

row,SMILES,Potency
1,O=C(NCCN1CCOCC1)c1cc(-c2ccccc2)on1,18.5 µM (active)
2,COc1ccc(CNC(=O)CSCc2ccccc2Cl)cc1,13.1 µM (active)
3,CC(=O)c1sc(-c2ccc(F)cc2F)nc1C,14.7 µM (active)
4,COc1ccc(-c2noc(-c3ccccc3Cl)n2)cc1OC,1.47 µM (active)
5,Cc1ccc(NC(=S)NNC(=O)c2nn(C)c(C)c2Cl)cc1,5.85 µM (active)
6,O=C(c1ccc(-c2ccc(Cl)cc2Cl)o1)N1CCOCC1,7.36 µM (active)
7,COc1ccc(C(=O)OCCc2ccc(O)cc2)cc1,6.56 µM (active)
8,CC(=O)c1sc(N/N=C\c2ccc(Br)cc2)nc1C,5.21 µM (active)
9,CN1N=C(C(=O)N2CCc3c([nH]c4ccccc34)C2c2ccccc2Cl)CCC1=O (stereo not drawn),10.4 µM (active)
10,C/C(=N/NC(=O)c1cccs1)c1ccc(N2CCOCC2)cc1,11.7 µM (active)
11,COc1ccc(-c2noc(-c3cc(C(C)C)[nH]n3)n2)cc1,3.29 µM (active)
12,COc1ccc(C(=O)C(OC(=O)c2ccccc2Cl)c2ccccc2)cc1 (stereo not drawn),14.7 µM (active)
13,COc1ccc(/C=N/N=C2/SCC(=O)N2Cc2ccccc2)cc1,2.07 µM (active)
14,O=C(N=C1N=C2C=CC(Br)=CN2Cc2ccccc21)c1ccc([N+](=O)[O-])cc1[N+](=O)[O-],3.69 µM (active)
15,O=C(c1ccc(-c2ccc([N+](=O)[O-])cc2)o1)N1CCCCC1,1.85 µM (active)
16,CCOC(=O)C1CCCN(c2ncnc3c2oc2ccccc23)C1 (stereo not drawn),16.5 µM (active)
17,COc1ccc2cc(-c3ccn[nH]3)ccc2c1,0.927 µM (active)
18,CCCCOC(=O)Nc1ccc(C(C)C)cc1,11.7 µM (active)
19,CC1SCC(NC(=O)c2ccccc2Cl)CS1 (stereo not drawn),13.1 µM (active)
20,Cc1cc(C(=O)Nc2sc3c(c2C#N)CCC(C)C3)cs1 (stereo not drawn),0.736 µM (active)
21,O=C(Nc1ccc(Cl)cc1)c1ccc(-c2ccccn2)s1,0.736 µM (active)
22,CN(C)c1ccc(/C=C2\CCCCC2=O)cc1,2.07 µM (active)

row,SMILES,Potency
1,CC1CC1C(=O)OCC(=O)Nc1ccc(N=Nc2ccccc2)cc1 (stereo not drawn),1.47 µM (active)
2,Cc1[nH]c2ccccc2c1/C=N/Nc1cccc(C(=O)O)c1,7.36 µM (active)
3,Clc1ccc(OCCSc2ncccn2)cc1,3.69 µM (active)
4,CSc1nc(N)n2nc(-c3ccc(Cl)cc3)cc2n1,0.826 µM (active)
5,O=[N+]([O-])c1ccccc1CSc1nc2ccccc2o1,14.7 µM (active)
6,COc1ccc2c(c1)-c1nc(NC(=O)c3ccco3)sc1CC2,13.1 µM (active)
7,C/C(=N\Nc1ccc(Cl)c(C(=O)O)c1)c1ccc[nH]1,14.7 µM (active)
8,O=S(=O)(Nc1ccc(-c2nc3cccnc3s2)cc1)c1ccccc1F,13.1 µM (active)
9,CCN(CC)CCn1c2ccccc2c2nc3ccc([N+](=O)[O-])cc3cc21,14.7 µM (active)
10,COc1ccccc1/C=N/Nc1nncc2ccccc12,4.65 µM (active)
11,CCSc1nnc2ccc(-c3ccc(C)cc3)nn12,16.5 µM (active)
12,c1ccc(CCSc2nccn2-c2ccccc2)cc1,1.85 µM (active)
13,O=C(NCCc1cccs1)c1ccc(Cl)c(Cl)c1,2.07 µM (active)
14,FC(F)(F)c1cc(Cl)c2nc(-c3ccccc3)cn2c1,0.369 µM (active)
15,FC(F)(F)c1ccc(NCc2ccccn2)nc1,13.1 µM (active)
16,C=CCSc1cc(C)nc2c(-c3ccccc3)cnn12,2.07 µM (active)
17,CCCCC(=O)Nc1sc2c(c1C(N)=O)CCC2,11.7 µM (active)
18,COc1ccc(C2=NN(S(C)(=O)=O)C(c3cccs3)C2)cc1 (stereo not drawn),2.61 µM (active)
19,Cc1c(C(=O)OC2CCC(C)CC2)[nH]c2c1C(=O)CCC2 (stereo not drawn),0.464 µM (active)
20,CC(=O)c1sc(NCc2ccc(C)cc2)nc1C,5.21 µM (active)
21,C(=C\c1nc(-c2ccccc2)no1)/c1ccccc1,1.04 µM (active)
22,CCCSc1nnc(Nc2ccccc2C)s1,5.85 µM (active)

row,SMILES,Potency
1,CCOC(=O)c1c(C)[nH]c(N=Nc2ccc(C)cc2C)c1C,10.4 µM (active)
2,Cc1ccc(CNC(=O)Nc2ccccc2)c(C)c1,1.65 µM (active)
3,CC(C)Sc1nc(N)nc(-c2cccs2)c1C#N,2.93 µM (active)
4,Clc1ccccc1CSc1ncn(-c2ccccc2)n1,5.85 µM (active)
5,O=c1c2ccccc2nnn1COc1cccc2ccccc12,14.7 µM (active)
6,CCOC(=O)c1cc2c(=O)c3cc(C)ccc3oc2nc1C,1.04 µM (active)
7,CC(C)Nc1oc(-c2cccc3ccccc23)nc1C#N,13.1 µM (active)
8,Cc1cccc(C(=O)OCC(=O)c2ccc3c(c2)OCO3)c1O,1.85 µM (active)
9,CCS(=O)(=O)N1Cc2ccccc2CC1C(=O)Nc1nc2ccc(F)cc2s1 (stereo not drawn),4.65 µM (active)
10,Cc1ccc(-c2cc(C(=O)O)n(Cc3ccccc3)n2)cc1,14.7 µM (active)
11,CCOC(=O)c1ccc2ncc(-c3ccccc3)nc2c1,1.85 µM (active)
12,Cc1cccc2cc(/C=N/Nc3ccc(C(=O)O)cc3)c(Cl)nc12,0.521 µM (active)
13,COc1ccc(CCN2CCCC(CN(C)C(=O)c3ccoc3)C2)cc1 (stereo not drawn),6.56 µM (active)
14,O=c1c2ccccc2nnn1CSc1nc2ccccc2[nH]1,4.65 µM (active)
15,O=C(CC1CCCCC1)Nc1nc2ccccc2s1,1.85 µM (active)
16,C/C(=N\O)c1sc(-c2ccccc2)nc1C,1.85 µM (active)
17,CN(C)CCNC(=O)c1cc2sc3ccccc3c2s1,16.5 µM (active)
18,CCc1ccc(-n2nnc(-c3nc(-c4ccccc4)no3)c2C)cc1,1.17 µM (active)
19,CC(C)N1CCC(=NNC(=O)c2cccs2)CC1,6.56 µM (active)
20,Cc1ccc2oc(C(=O)NCCCN3CCOCC3)c(C)c2c1,2.93 µM (active)
